Test [1] in a line: qHTS assay to identify small molecule antagonists of the constitutive androstane receptor (CAR) signaling pathway - cell viability counter screen (AID 1224837). Also: nearly all actives have a fitted effect of over 45% in size. The gist of the method:
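Cells are seeded, rested 4 hr at 37 C/5% CO2, dosed with compound (15-point series) and 50 nM CITCO, incubated a further 23 hr, and then CellTiter-Fluor reagent is added before fluorescence is read. The line is HepG2 with stable hCAR and CYP2B6-2.2kb.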
In general terms: qHTS replaces the single test concentration by a dilution series.

Test [2] can be described thus: qHTS assay to identify small molecule antagonists of the estrogen related receptor signaling pathway with the pleiotropic PPARgamma coactivator (PGC) from Tox21 10K library - cell viability counter screen (AID 1224840; active = well fitted cell-killing curve with a large enough effect in the repeat runs, not every such curve was filed as active; also: nearly all actives have a fitted effect of over 40% in size). In outline:
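Cell viability is measured by CellTiter-Fluor fluorescence in PGC/ERR cells that receive compounds after a 6-hour attachment period and are then incubated 17.5 hours at 37 C.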

Test [3] deals with Thyrotropin receptor (Homo sapiens) (UniProt P16473). Briefly: qHTS assay to identify small molecule agonists of the thyroid stimulating hormone receptor (TSHR) signaling pathway (AID 1224843; calls by dose curve; also: nearly all actives have a fitted effect of over 45% in size). In outline: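 Agonist-mode screen: TSHR HEK293 cells received test chemicals for half an hour at room temperature, then HTRF cAMP detection reagents for one hour prior to fluorescence measurement. Each chemical ran as a 15-concentration series, triplicated.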

Test [4] can be described thus: qHTS assay to identify small molecule agonists of the hypoxia (HIF-1) signaling pathway - cell viability counter screen (AID 1224844; calls by dose curve; also: nearly all actives have a fitted effect of over 50% in size). The gist of the method:
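Viability counter screen: HRE-bla ME-180 cells plated 5 hrs before compound addition, treated 17 hrs at 37C and 5% CO2, then CellTiter-Glo added after the FRET reporter read; luminescence after 30 min.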

Test [5] can be described thus: qHTS assay to identify small molecule agonists of H2AX (AID 1224845; active = well fitted activation curve with a large enough effect in the signal ratio in the repeat runs, not every such curve was filed as active; the % refers to the signal ratio). The gist of the method:
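Wild-type CHO-K1 cells, plated overnight, exposed 3hr at 37C to 15 concentrations (0.76% DMSO final). Lysed, then HTRF anti-pH2AX (S139) cryptate and anti-H2AX-d2 antibodies, 24 hr room temperature; 665/620 nm emission read.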

Test [6] is described as follows: qHTS assay to identify small molecule agonists of the hypoxia (HIF-1) signaling pathway (AID 1224846; active = well fitted activation curve with a large enough effect in the signal ratio in the repeat runs, not every such curve was filed as active; the % refers to the signal ratio). In outline:
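Agonist mode reporter screen. ME-180 cells stably expressing bla under HRE control received test compounds in DMSO for 17 hrs (37C, 5% CO2), and beta-lactamase activity was then detected with the CCF4-AM FRET substrate.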

Test [7] can be described thus: qHTS assay to identify small molecule agonists of H2AX - cell viability counter screen (AID 1224847; calls by dose curve; also: nearly all actives have a fitted effect of over 30% in size; also: potency is read from the fitted curve at half-maximal effect). The gist of the method: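 Compounds tested at 15 concentrations were incubated 3 hr at 37C with wild-type CHO-K1 cells; cellular ATP-based luminescence (CellTiter-Glo) indicated viability.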
A short description of test [8]: qHTS RealTime-Glo MT Cell Viability Assay in HepG2 cells - 24 hour (AID 1224867). Also: nearly all actives have a fitted effect of over 50% in size. The gist of the method: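 Tox21 10K library screened in qHTS format on HepG2 cells carrying RealTime-Glo reagents. Compounds were added after a 5 h preincubation, and the luminescent signal from continuous culture was measured repeatedly during 40 h treatment.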
Test [9] can be described thus: qHTS RealTime-Glo MT Cell Viability Assay in HEK293 cells - 32 hour (AID 1224868). Also: nearly all actives have a fitted effect of over 50% in size. Also: potency is read from the fitted curve at half-maximal effect. In outline: (§1)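 Luminescence generated by NanoLuc from substrate produced by living HEK293 cells served as the viability signal. Each value reflects the reading at its stated time point during continuous 40 h compound exposure at 37 C.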
Test [10] in a line: A CellTox Green Cytotoxicity Assay to monitor cytotoxicity in HEK293 cells - 0 hour (AID 1224869). Also: nearly all actives have a fitted effect of over 50% in size. In outline: (§2)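 Dead-cell fluorescence measured kinetically: asymmetric cyanine dye, HEK293, 600 cells/well, 5 h settle, 23 nL cpd/DMSO, 37 C, reads 0–40 h every 8 h.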
Test [11] is described as follows: qHTS RealTime-Glo MT Cell Viability Assay in HepG2 cells - 40 hour (AID 1224870). Also: nearly all actives have a fitted effect of over 50% in size. In outline:
(§3)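 HepG2 cells (600/well) mixed with RealTime-Glo MT reagent, settled 5 h at 37 C/5% CO2 before compound addition. Nonlytic NanoLuc luminescence from viable-cell prosubstrate reduction read repeatedly during 40 h treatment at 37 C.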

A short description of test [12]: qHTS RealTime-Glo MT Cell Viability Assay in HEK293 cells - 16 hour (AID 1224872). Also: nearly all actives have a fitted effect of over 50% in size. Also: potency is read from the fitted curve at half-maximal effect. In outline:
as §1

Test [13] is described as follows: qHTS RealTime-Glo MT Cell Viability Assay in HepG2 cells - 8 hour (AID 1224873). Also: nearly all actives have a fitted effect of over 55% in size. In outline: as §3
The target in test [14] is Nuclear receptor subfamily 1 group I member 3 (Homo sapiens) (UniProt Q14994). The test is described as follows: qHTS assay to identify small molecule agonists of the constitutive androstane receptor (CAR) signaling pathway (AID 1224839). Also: nearly all actives have a fitted effect of over 15% in size. Also: potency is read from the fitted curve at half-maximal effect.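 As to activation: HepG2 cells stably carrying human CAR and a CYP2B6 luciferase reporter.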 In outline: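 Compounds tested at 15 concentrations on HepG2 cells stably harbouring hCAR and CYP2B6-2.2kb reporter constructs, co-treated with PK11195 (0.75 uM final), 24 h at 37 C; luminescent reporter signal quantified.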

Test [15] can be described thus: qHTS assay to identify small molecule antagonists of the estrogen related receptor signaling pathway with the pleiotropic PPARgamma coactivator (PGC) from Tox21 10K library (AID 1224841; call rule not given here). The gist of the method:
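Cells stably carrying the PGC/ERR reporter, seeded at 2,000 per well, received pin-transferred compounds 6 h post-plating. Exposure lasted 18 h at 37 C. Signal: One-Glo luminescence.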

Test [16] in a line: qHTS assay to identify small molecule antagonists of the estrogen related receptor (ERR) signaling pathway from Tox21 library (AID 1224848). Also: nearly all actives have a fitted effect of over 50% in size. Also: potency is read from the fitted curve at half-maximal effect. In outline: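 Quantitative high-throughput format: ERR reporter cells (2,000/well) pre-incubated 6 h, treated 18 h at 37 C with compounds in DMSO alongside positive and negative controls, then read by ONE-Glo luminescence.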
Test [17] in a line: A CellTox Green Cytotoxicity Assay to monitor cytotoxicity in HEK293 cells - 40 hour (AID 1224871). Also: nearly all actives have a fitted effect of over 45% in size. Also: potency is read from the fitted curve at half-maximal effect. In outline:
as §2

Test [18] is described as follows: qHTS assay to identify small molecule agonists of the estrogen related receptor signaling pathway with the pleiotropic PPARgamma coactivator (PGC) from Tox21 10K library (AID 1224842). Also: nearly all actives have a fitted effect of over 15% in size. In outline: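 PGC/ERR reporter cell line, 2,000 cells per well, incubated 6 h at 37 C before 23 nL compound in DMSO was added. After 18 h at 37 C, One-Glo luminescence read following 30 min at room temperature.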

Test [19] can be described thus: qHTS assay to identify small molecule agonists of the estrogen related receptor (ERR) signaling pathway from Tox21 library (AID 1224849; calls by dose curve; also: nearly all actives have a fitted effect of over 15% in size). Conditions: ERR reporter cell line, ONE-Glo luciferase, 18 h; at 92.4 µM (top of the series) unless noted. In outline: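 Quantitative HTS in agonist format: NTP ERR cell line, compounds transferred in DMSO after 6 h plating, 18 h incubation at 37 C, ONE-Glo luminescence endpoint.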

Test [20] concerns the target Nuclear receptor subfamily 1 group I member 3 (Homo sapiens) (UniProt Q14994). The test is described as follows: qHTS assay to identify small molecule antagonists of the constitutive androstane receptor (CAR) signaling pathway (AID 1224838).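 Also: HepG2 cells stably expressing hCAR with CYP2B6 luciferase reporter stimulated by CITCO; nearly all actives have a fitted effect of over 40% in size.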 In outline:
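Luminescence from a CYP2B6-2.2kb promoter reporter in hCAR-expressing HepG2 cells reflects CAR signaling. Cells received compounds at 15 concentrations and 50 nM CITCO (final), then incubated 24 h at 37 C/5% CO2.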

Values without a mark were called inactive. Inconclusive results are not listed. Activity calls are given as the source filed them. Unless noted, calls follow the shape of the dose curve; as a rule, active = well fitted curve in the direction sought with a large enough effect in the repeat runs; inconclusive = weak or mixed curves; inactive = no such curve, though single readings can be large; an effect the other way counts as inactive or inconclusive.
% is scaled to controls: 0 for no effect and ±100 for the full control effect.

Chain of Thyrotropin receptor (Homo sapiens) (P16473 whole entry, looked up): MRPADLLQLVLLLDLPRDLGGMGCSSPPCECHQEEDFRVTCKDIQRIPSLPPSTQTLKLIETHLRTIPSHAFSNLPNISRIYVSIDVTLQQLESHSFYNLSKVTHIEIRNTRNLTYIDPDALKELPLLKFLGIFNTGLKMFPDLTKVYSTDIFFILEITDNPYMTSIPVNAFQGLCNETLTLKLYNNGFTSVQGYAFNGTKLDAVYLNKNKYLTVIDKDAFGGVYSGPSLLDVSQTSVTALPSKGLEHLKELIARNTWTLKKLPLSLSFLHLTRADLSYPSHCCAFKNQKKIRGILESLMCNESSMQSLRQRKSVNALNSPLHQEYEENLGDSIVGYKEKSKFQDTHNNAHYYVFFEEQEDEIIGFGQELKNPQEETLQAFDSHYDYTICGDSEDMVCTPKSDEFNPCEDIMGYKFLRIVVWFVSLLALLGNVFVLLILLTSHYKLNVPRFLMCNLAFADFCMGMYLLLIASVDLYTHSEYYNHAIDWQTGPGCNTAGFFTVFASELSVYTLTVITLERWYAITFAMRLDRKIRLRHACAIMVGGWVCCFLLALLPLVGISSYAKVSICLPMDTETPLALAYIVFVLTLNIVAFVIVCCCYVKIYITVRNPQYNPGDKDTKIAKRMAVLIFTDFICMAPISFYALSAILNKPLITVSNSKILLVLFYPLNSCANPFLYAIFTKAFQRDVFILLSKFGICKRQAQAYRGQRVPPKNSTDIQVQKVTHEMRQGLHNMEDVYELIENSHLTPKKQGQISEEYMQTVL
Chain of Nuclear receptor subfamily 1 group I member 3 (Homo sapiens) (Q14994 whole entry, looked up): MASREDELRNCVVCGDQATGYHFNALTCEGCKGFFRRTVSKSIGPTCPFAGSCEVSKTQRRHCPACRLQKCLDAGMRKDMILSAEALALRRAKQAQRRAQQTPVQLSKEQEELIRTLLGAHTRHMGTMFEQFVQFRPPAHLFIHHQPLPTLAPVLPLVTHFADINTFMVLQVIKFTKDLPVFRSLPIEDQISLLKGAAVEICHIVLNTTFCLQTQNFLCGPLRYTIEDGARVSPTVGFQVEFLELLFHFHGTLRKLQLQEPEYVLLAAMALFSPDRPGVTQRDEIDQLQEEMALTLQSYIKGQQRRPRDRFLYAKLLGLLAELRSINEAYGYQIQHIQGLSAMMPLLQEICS

On to `CCC(=O)OC/C=C(\C)CCC=C(C)C`, for which the Potency result in test [1], in [2], in test [3], in [4], in test [5] and in [6] was “inactive” in each case. The Potency result in [7], in test [8], in test [9], in [10], in [11] and in test [12] was “inactive” throughout. Besides, in test [13], the Potency result is “inactive”.
For the molecule `Brc1cc(Br)cc(Br)c1`, the Potency result in [1], in test [14], in [2], in test [15], in test [3] and in [4] was “inactive” throughout. The Potency result in test [6], in [7], in [16], in test [8], in [9] and in test [10] was “inactive” in each case. Moreover, the Potency result in test [11], in test [17], in test [12] and in test [13] was “inactive” each time.
Consider `CC1(C)[C@H](C(=O)OCc2cccc(Oc3ccccc3)c2)[C@@H]1C=C(Cl)Cl`, for which the Potency entry in test [1], in test [14], in test [2], in test [3], in test [4] and in test [5] was “inactive” each time. Further, the Potency result in test [6], in test [7], in [8], in test [9], in test [10] and in test [11] was “inactive” in each case. Besides, the Potency result in test [12] is “inactive”.
Turning to `C=CC(=O)OCC(Br)CBr` (stereo unspecified), the Potency result in [1], in test [2], in test [3], in test [5], in test [7] and in [8] was “inactive” each time. In addition, the Potency entry in [10], in test [11] and in test [13] was “inactive” each time.
Consider `CO[Si](OC)(c1ccccc1)c1ccccc1`, for which the Potency result in [1], in test [14], in test [2], in test [18], in [3] and in test [7] was “inactive” in each case. The Potency entry in test [8], in test [9], in [10], in test [11] and in test [12] was “inactive” each time. Moreover, in [19], the activity change, positive = activation was -12.9%.
In the case of `CCN(CC)c1ccc(C=O)cc1`, the Potency result in test [1], in test [20], in test [2], in [3], in test [4] and in test [5] was “inactive” throughout. Moreover, the Potency entry in [6], in test [7], in test [8], in [10], in test [11] and in [17] was “inactive” each time.
As to `C1CCSC1`, the Potency result in test [1], in test [2], in [3], in test [4], in test [5] and in test [6] was “inactive” each time. The Potency result in test [7], in test [16], in [8], in [10], in [11] and in test [13] was “inactive” each time. Also, the activity change, positive = activation in [19] is 0.687%.
Take `CN1CCN(C)CC1`: the Potency entry in [1], in test [2], in [3], in test [4], in test [5] and in test [6] was “inactive” in each case. The Potency entry in test [7], in test [8], in [9], in test [10], in [11] and in test [17] was “inactive” each time. The Potency entry in test [12] and in test [13] was “inactive” in each case.
Turning to `CCc1c(C)cc(N)c(CC)c1N`, the Potency entry in [1], in test [20], in test [2], in test [3], in [4] and in test [5] was “inactive” each time. Further, the Potency entry in test [6], in [16], in [8], in [9], in test [10] and in test [11] was “inactive” throughout. For the same molecule, the Potency entry in [17], in test [12] and in test [13] was “inactive” each time. In [19], the activity change, positive = activation was -1.89%.
For `Cc1ccc2n[nH]nc2c1`, the Potency result in [1], in test [2], in test [15], in test [18], in test [3] and in test [4] was “inactive” each time. Also, the Potency result in test [5], in test [7], in test [16], in [8], in test [9] and in test [10] was “inactive” in each case. The Potency result in test [11], in test [17], in test [12] and in test [13] was “inactive” each time. For the same molecule, in test [19], the activity change, positive = activation is 4.26%.
Turning to `CC(=O)Nc1ccc(N=Nc2cc(C)ccc2O)cc1`, the Potency result in test [1], in [20], in test [4], in test [5], in test [16] and in test [8] was “inactive” in each case. For the same molecule, the Potency result in test [9], in [10], in test [11], in [17], in test [12] and in test [13] was “inactive” throughout. Besides, the activity change, positive = activation in test [19] was 169% (active).
Consider `O=C(Nc1ccc([N+](=O)[O-])cc1)Nc1ccc([N+](=O)[O-])cc1` (tested in a mixture with another compound), for which the Potency entry in [1], in test [2], in test [3], in test [4], in test [5] and in test [6] was “inactive” each time. Also, the Potency result in test [8], in [10], in test [11] and in test [13] was “inactive” throughout. Moreover, the Potency in [7] is 17.5 µM (active); in test [9] it was 4.77 µM (active).
In the case of `CC(O)(c1ccc(Cl)cc1)c1ccc(Cl)cc1`, the Potency result in test [1], in [20], in [10] and in test [11] was “inactive” each time. The Potency in test [14] was 15.4 µM (active); in test [7] it was 56.6 µM (active); in test [16], 61.1 µM (active); in [9] it was 24.5 µM (active); in test [17], 49 µM (active); in test [12], 38.9 µM (active). Further, the activity change, positive = activation in test [19] was -43.9%.
